# Assay results from the supplement of paper PMC11402862.
# Biological target: FXR LBD (GAL4 fusion) (UniProt Q96RI1)
# Assay: luciferase reporter transactivation, fold of solvent control; higher = stronger receptor activation
# Conditions: HEK293T, exposure time: 24 h
# Method: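 HEK293T cells were transiently transfected with a GAL4-DBD fused to the ligand-binding domain of a human nuclear receptor (PPARα, PPARγ, PPARδ, FXR, LXRα, PXR, RARα or CAR), the GAL4-(UAS)5-TK firefly luciferase reporter and a Renilla luciferase normalisation plasmid. Cells were exposed to compound for 24 h in 0.5% DMSO. Firefly/Renilla luciferase was expressed as fold of the solvent control (=1). Values are the mean of 2-3 biological replicates; receptor agonists were used as positive controls.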
# Sequence of FXR LBD (GAL4 fusion) (Q96RI1 whole entry, looked up, the tested form may be a part): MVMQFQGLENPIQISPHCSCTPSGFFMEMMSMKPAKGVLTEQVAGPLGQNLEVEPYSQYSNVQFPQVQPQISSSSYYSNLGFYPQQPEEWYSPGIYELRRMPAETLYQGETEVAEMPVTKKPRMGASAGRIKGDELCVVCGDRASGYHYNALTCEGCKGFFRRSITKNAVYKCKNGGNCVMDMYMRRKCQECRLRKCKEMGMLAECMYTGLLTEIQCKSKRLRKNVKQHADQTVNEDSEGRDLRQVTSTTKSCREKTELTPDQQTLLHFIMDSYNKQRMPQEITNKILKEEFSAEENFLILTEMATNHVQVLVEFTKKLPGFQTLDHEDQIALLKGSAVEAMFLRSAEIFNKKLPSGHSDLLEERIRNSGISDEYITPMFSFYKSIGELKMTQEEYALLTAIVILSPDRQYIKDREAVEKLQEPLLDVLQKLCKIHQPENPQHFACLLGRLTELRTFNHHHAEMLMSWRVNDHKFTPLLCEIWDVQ
SMILES,luciferase reporter transactivation (concentration: 1 µM),luciferase reporter transactivation (concentration: 5 µM),luciferase reporter transactivation (concentration: 10 µM),luciferase reporter transactivation (concentration: 25 µM),luciferase reporter transactivation (concentration: 50 µM),luciferase reporter transactivation (concentration: 100 µM),luciferase reporter transactivation (concentration: 250 µM),luciferase reporter transactivation (concentration: 500 µM)
OCCC(F)(F)C(F)(F)C(F)(F)C(F)(F)C(F)(F)C(F)(F)F [6:2 fluorotelomer alcohol],0.815,0.885,0.96,0.834,0.847,0.833,0.628,0.416
O=S(=O)(O)CCC(F)(F)C(F)(F)C(F)(F)C(F)(F)C(F)(F)C(F)(F)F [6:2 fluorotelomer sulfonic acid],1.09,0.835,1.32,1.37,1.75,2.38,–,–
O=S(=O)(O)CCC(F)(F)C(F)(F)C(F)(F)C(F)(F)C(F)(F)C(F)(F)C(F)(F)C(F)(F)F [8:2 fluorotelomer sulfonic acid],0.842,1.12,1.16,1.21,1.53,4.17,3.41,2.14
O=C(O)C(F)(F)C(F)(F)C(F)(F)C(F)(F)F [perfluoropentanoic acid],0.969,1.05,1.05,1.12,1.18,1.11,1.18,2.08
CC(C)c1onc(-c2c(Cl)cccc2Cl)c1COc1ccc(/C=C/c2cccc(C(=O)O)c2)c(Cl)c1,–,–,50.2,–,–,–,–,–
